The entries come from a sample that favours hits as a whole.
USP2a inh – inhibitors of human ubiquitin-specific protease USP2a. 0.01% of 330,000 active. O75604. Potency, µM (series often up to 38.3 µM), actives largely listed as inhibitors. USP2 core, Ub-CHOP2 coupled fluorogenic reporter, 485/531
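Cell-free coupled assay: 10nM USP2 core preincubated 30min RT with compound in Tris-HCl pH 8.0/CaCl2/CHAPS buffer, then 25nM Ub-CHOP2 and 25nM reporter substrate; fluorescence (Ex 485/Em 531) read after 60min RT, normalized to NEM inhibition, concentration-response curves fitted.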
ClpP mod – qHTS Assay for Activators of ClpP. ATP-dependent Clp protease proteolytic subunit (Bacillus subtilis (strain 168)), P80244. purified B. subtilis ClpP, FRET peptide cleavage, 20 min. Potency, µM (highest dose often 57.5 µM). 1.9% of 340,000 active. AID 651965, 2013; active = well fitted falling curve with a large enough effect; note: the source files actives as falling curves though it sought activators and does not explain the sign; nearly all actives have a fitted effect of over 65% in size
Target sequence (P80244 whole entry, looked up): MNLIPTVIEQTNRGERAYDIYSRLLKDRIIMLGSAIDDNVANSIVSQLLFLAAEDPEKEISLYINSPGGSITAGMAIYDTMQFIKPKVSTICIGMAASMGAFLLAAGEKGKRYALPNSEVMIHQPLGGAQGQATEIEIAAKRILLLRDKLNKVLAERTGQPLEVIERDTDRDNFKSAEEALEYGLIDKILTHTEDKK
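Purified B. subtilis ClpP, 10 microg/mL final in Tris/HCl pH8 with KCl, BSA, glycerol and Tween-20, cleaved an Abz/nitrotyrosine-quenched decapeptide. Fluorescence (ex 320, em 430) was read at 0 and 20 min at room temperature. Delta was normalized to 5.8 microM ADEP and DMSO/no-enzyme controls.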
GALK inhibitor – blocks human galactokinase activity. P51570. Purified GALK, Kinase-Glo residual ATP luminescence. Potency, µM (series often up to 57.5 µM), hits mostly inhibitors. 0.007% of 270,000 active
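5 nM enzyme, 35 uM ATP, 100 uM galactose, 20 mM HEPES pH8.0, 5 mM MgCl2; 1 h RT; residual ATP by Kinase-Glo Plus luminescence, qHTS format.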
Eya2 phos inh – blocks the phosphatase activity of human Eya2; 0.006% of 330,000 active; O00167; Potency, µM (top dose mostly 76.9 µM), actives largely listed as inhibitors; AID 488837; recombinant Eya2, OMFP fluorescence dephosphorylation (OMFP is methylfluorescein phosphate)
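Eya2 protein (added as 0.2 uM solution) was preincubated with compound for 10 min at ambient temperature in 50 mM HEPES pH 7.5, 50 mM NaCl, 5 uM MgCl2, 0.05% BSA, 1 mM DTT. OMFP (added at 50 uM) then reacted 10 min; fluorescence read at 485/525 nm.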
Hits are given with their value; 0 = inactive; ? = inconclusive; - = no result shown. Unless noted, calls come from the whole dose curve; as a rule, active = well fitted inhibition curve with a large enough effect; inconclusive = small, poorly fitted or top-dose-only effect, or effect the other way; inactive = flat fitted curve, though single readings scatter.

SMILES	USP2a inh	ClpP mod	GALK inhibitor	Eya2 phos inh
Cc1cc2cc(C)c(NCCNC(=O)c3ccccc3)nc2cc1C	0	0	0	0
COc1cccc(-c2cc(C(F)(F)F)nc(-n3cc(Cl)cn3)n2)c1	0	32µM	0	0
O=C(c1ccccc1)c1c(O)nc(-c2ccccc2)n(-c2ccccc2)c1=O	0	0	0	0
COc1ccc2c(C)cc(N3CCOCC3)nc2c1	0	?	0	0
CCc1ccc(N2C(=O)C3NN=C(C(=O)OCc4ccccc4)C3C2=O)cc1 (stereo not given)	0	0	0	0
CCCCOC(=O)c1sc2nc(C)cc(C)c2c1N	0	-	0	0
O=C(Nc1ccc(-c2nc3c(ccc4ccccc43)o2)cc1)c1ccco1	0	12.6µM	0	0
COc1cc2[nH]c(=O)n(CCC(=O)NCc3cccnc3)c(=O)c2cc1OC	0	28µM	0	0
Cc1cc(N)n2ncc(-c3ccc(Cl)cc3)c2n1	0	22µM	0	0
COCCCNC(=O)CSc1nc2ccccc2c(=O)n1CCC(=O)NCCc1ccc(OC)c(OC)c1	0	0	0	0
COc1ccccc1-c1cc(C(F)(F)F)n2ncc(S(=O)(=O)c3ccccc3)c2n1	0	28µM	0	0
CN(C)C=Nc1c(C(=O)c2ccccc2)sc2nccc(N(C)C)c12	0	-	-	0
COC[C@H]1CCCN1c1ccc2c(c1)O[C@@H](COCc1ccccc1)CN([C@H](C)c1ccccc1)S2(=O)=O	-	5.62µM	-	-
COc1ccc(Cn2c(N)c(C#N)c3nc4ccccc4nc32)cc1OC	0	14µM	0	0
CCOC(=O)Cn1nc(/C=C/c2ccccc2)ccc1=O	0	?	0	0
N#Cc1ccc(Oc2ccc(-c3cnc4ccccc4n3)cc2)cc1C#N	0	20µM	0	0
CC(C)c1ccc(S(=O)(=O)c2nnn3c2nc(NCCc2ccccc2)c2sccc23)cc1	-	25µM	-	-
Cc1ccc(N(CC(=O)Nc2ccc(-c3nc4ccc(C)cc4s3)cc2)S(C)(=O)=O)cc1	0	11.2µM	0	0
O=C(COC(=O)c1cccnc1)c1ccc(Cl)c(Cl)c1	0	0	0	0
COc1cc2c(cc1OC)CN(C(=S)Nc1cccc(Cl)c1C)CC2	0	32µM	0	0
CCOC(=O)c1ccccc1NC1OC(=O)c2ccccc21 (stereo not given)	0	28µM	0	0
Nc1c(C(=O)NCc2ccco2)c2nc3ccccc3nc2n1CCc1ccccc1F	0	28.2µM	0	0
Cc1ccc(Cn2c(/C=C/c3ccco3)nc3ccccc32)cc1	0	28µM	0	0
CC(=O)Nc1ccc2nc(SCc3ccccc3)sc2c1	-	0	-	-
Cc1nc(NC(=O)c2ccc3c(c2)OCO3)ccc1Br	0	-	0	0
SMILES	USP2a inh	ClpP mod	GALK inhibitor	Eya2 phos inh
N#Cc1c(-c2ccco2)cc(-c2ccc(F)cc2)nc1N	0	35µM	0	0
NCCCCCC(=O)N/N=C/c1coc2ccccc2c1=O	0	18µM	-	0
Cc1ccc2c(n1)sc1c(N)ncnc12	0	32µM	0	0
COc1ccccc1-c1c(C#N)c(N)nc2c1CCc1ccccc1-2	0	1.78µM	0	0
COc1ccc(-c2cn3cccc(C)c3n2)cc1Br	0	?	0	0
CCCCn1c(N)c(N(CCOC)C(=O)c2cc(-c3ccc(OC)cc3)nc3ccccc23)c(=O)[nH]c1=O	0	11.2µM	-	0
O=C(Nc1ccc2nc(-c3ccccc3)[nH]c2c1)c1ccco1	0	28µM	0	0
Cc1cccc(C)c1N1CCN(C(=O)N2CCOCC2)CC1	0	0	0	0
O=C(c1cccc(S(=O)(=O)N2CCc3ccccc3C2)c1)N1CCN(c2ccc(O)cc2)CC1	0	32µM	0	0
CC(=O)c1cccc(NC(=O)COc2cc(C)on2)c1	0	0	-	0
Cc1nc2c(=O)n(C)c(=O)[nH]c2n1Cc1ccccc1	0	28µM	0	0
CC(=O)c1ccc(NC(=S)N2CCN(CCO)CC2)cc1	0	0	0	?
